Calls of active or inactive are those of the source.
Columns and labels:
[1] = binders of probe aFSTL3 on microarray, primary screen, stem cell growth factor project, biochemical, small-molecule microarray, fluorescence 635/667 (AID 1064); details: higher = more signal;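 note: measures binding of the biotinylated anti-FSTL3 antibody to printed compounds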
[2] = binders from COS7 lysate, DM2A8 probe, primary screen, torsin A project, cell lysate, small-molecule microarray, fluorescence 635/667 (AID 1065); details: higher = more signal, COS7 lysate expressing mutant human TOR1A
[3] = binders of probe aFGF2 on microarray, primary screen, stem cell growth factor project, biochemical, small-molecule microarray, fluorescence 635/667 (AID 1067); details: higher = more signal;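 note: measures binding of biotinylated aFGF2 protein to printed compounds on slides; z-score merges feature fluorescence and signal-to-noise across triplicate slides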
[4] = binders of probe aFGF10 on microarray, primary screen, stem cell growth factor project, biochemical, small-molecule microarray, fluorescence 635/667 (AID 1071); details: higher = more signal;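 note: score merges 667 nm spot intensity and signal to noise from triplicate slides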
[5] = molecular target: Neurogenic locus notch homolog protein 2 (Homo sapiens) (UniProt Q04721); test: Notch2 binders on small-molecule microarrays, primary screen, biochemical, small-molecule microarray, 635 nm fluorescence, stem cell growth factors (AID 1073); details: Notch2 binding, higher = more signal
[6] = molecular target: Pro-neuregulin-1, membrane-bound isoform (Homo sapiens) (UniProt Q02297); test: NRG1 binders on small-molecule microarrays, primary screen, psychiatric disease protein project, biochemical, small-molecule microarray, fluorescence 635/667 (AID 1075); details: NRG1 binding, 635 nm fluorescence, higher = more signal;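 note: score combines 667 nm spot fluorescence with signal to noise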
[7] = tested on: Neuregulin-1 EGF-like domain; test: binders of neuregulin-1 EGF-like domain, primary screen, biochemical, small-molecule microarray, 635 nm fluorescence (AID 1081); details: small-molecule microarray binding, higher = more signal;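 note: binding of the protein to compounds printed on small-molecule microarray slides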
[8] = FRG1 promoter luciferase signal modulators, primary screen, FRG1 inhibition for FSHD, cell-based, C2C12 myotubes, firefly/Renilla luciferase, luminescence (AID 1084); details: higher = more signal, called active from +8 up or from −8 down
[9] = binders of probe aFST on microarray, primary screen, stem cell growth factor project, biochemical, small-molecule microarray, fluorescence 635/667 (AID 1086); details: higher = more signal;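 note: score merges 667 nm fluorescence with signal-to-noise of each printed compound spot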
[10] = binders of probe aHhip on microarray, primary screen, stem cell growth factor project, biochemical, small-molecule microarray, fluorescence 635/667 (AID 1087); details: higher = more signal;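 note: score merges spot fluorescence at 667nm with spot signal to noise ratio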
[11] = tested on: PRMT1 (protein arginine N-methyltransferase 1); test: PRMT1 binders on small-molecule microarrays, primary screen, biochemical, small-molecule microarray, 635 nm fluorescence (AID 1088); details: small-molecule microarray binding, higher = more signal;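 note: binding of Prmt1 protein to compounds spotted on small-molecule microarray slides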
[12] = yeast growth modulation, basal conditions, primary screen, YJM789 clinical isolate, OD600, 24 h (AID 1089);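 note: growth of clinical yeast isolate S. cerevisiae YJM 789 seeded 1000 cells per well; test concentration not given here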; details: S. cerevisiae YJM789 growth, higher = more signal, called active from +8 up or from −8 down
[13] = fission yeast growth modulation, primary screen, strain 972, OD600, 24 h, no modulator (AID 1090);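 note: basal condition with compound alone and no growth modifier present; test concentration not given here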; details: S. pombe 972 growth, higher = more signal, called active from +8 up or from −8 down
[14] = S. cerevisiae growth modulation with rapamycin, primary screen, strain BY4716, OD600, 96 h (AID 1091); details: higher = more signal, called active from +8 up or from −8 down; note: test concentration not given here
[15] = molecular target: Torsin-1A-interacting protein 2 (Homo sapiens) (UniProt Q8NFQ8); test: LULL1 binders on small-molecule microarray, primary screen, cell lysate, human LULL1 lysate, 635/667 nm fluorescence (AID 1092); details: hLULL1 lysate binding, 635 nm fluorescence, higher = more signal;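 note: probe is lysate of COS7 cells overexpressing human LULL1; score merges per-feature 667 nm fluorescence with signal-to-noise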
[16] = E. coli growth modulation, two-sided OD650, primary screen, E. coli filamentation project, strain DRC41, 24 h (AID 1093); details: OD650, 24 h, higher = more signal, called active from +8 up or from −8 down;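 note: MC1000 strain lacking acrAB efflux and sulA so SOS filamentation is blocked; test concentration not given here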
[17] = small-molecule microarray binders of probe aLefty2, primary screen, biochemical, biotinylated probe, 635/667 nm fluorescence (AID 1094); details: higher = more signal;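 note: score merges spot fluorescence near 667 nm with spot signal-to-noise ratio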
[18] = tested on: Noggin (protein binding on small-molecule microarray); test: Noggin binders on small-molecule microarray, primary screen, biochemical, 635/667 nm fluorescence (AID 1095); details: 635 nm fluorescence, higher = more signal;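 note: score merges 667 nm feature fluorescence with signal to noise over triplicate slides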
[19] = molecular target: Neurogenic locus notch homolog protein 3 (Homo sapiens) (UniProt Q9UM47); test: NOTCH3 binders on small-molecule microarray, primary screen, biochemical, 635/667 nm fluorescence (AID 1096); details: NOTCH3 binding, 635 nm fluorescence, higher = more signal
[20] = small-molecule microarray binders of probe aEGFR, primary screen, biochemical, biotinylated probe, 635/667 nm fluorescence (AID 1097); details: higher = more signal;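 note: probe is a biotinylated anti-EGFR antibody binding compounds printed on slides; score combines fluorescence near 667 nm and signal to noise of each spot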

Chain of Neurogenic locus notch homolog protein 3 (Homo sapiens) (Q9UM47 whole entry, looked up): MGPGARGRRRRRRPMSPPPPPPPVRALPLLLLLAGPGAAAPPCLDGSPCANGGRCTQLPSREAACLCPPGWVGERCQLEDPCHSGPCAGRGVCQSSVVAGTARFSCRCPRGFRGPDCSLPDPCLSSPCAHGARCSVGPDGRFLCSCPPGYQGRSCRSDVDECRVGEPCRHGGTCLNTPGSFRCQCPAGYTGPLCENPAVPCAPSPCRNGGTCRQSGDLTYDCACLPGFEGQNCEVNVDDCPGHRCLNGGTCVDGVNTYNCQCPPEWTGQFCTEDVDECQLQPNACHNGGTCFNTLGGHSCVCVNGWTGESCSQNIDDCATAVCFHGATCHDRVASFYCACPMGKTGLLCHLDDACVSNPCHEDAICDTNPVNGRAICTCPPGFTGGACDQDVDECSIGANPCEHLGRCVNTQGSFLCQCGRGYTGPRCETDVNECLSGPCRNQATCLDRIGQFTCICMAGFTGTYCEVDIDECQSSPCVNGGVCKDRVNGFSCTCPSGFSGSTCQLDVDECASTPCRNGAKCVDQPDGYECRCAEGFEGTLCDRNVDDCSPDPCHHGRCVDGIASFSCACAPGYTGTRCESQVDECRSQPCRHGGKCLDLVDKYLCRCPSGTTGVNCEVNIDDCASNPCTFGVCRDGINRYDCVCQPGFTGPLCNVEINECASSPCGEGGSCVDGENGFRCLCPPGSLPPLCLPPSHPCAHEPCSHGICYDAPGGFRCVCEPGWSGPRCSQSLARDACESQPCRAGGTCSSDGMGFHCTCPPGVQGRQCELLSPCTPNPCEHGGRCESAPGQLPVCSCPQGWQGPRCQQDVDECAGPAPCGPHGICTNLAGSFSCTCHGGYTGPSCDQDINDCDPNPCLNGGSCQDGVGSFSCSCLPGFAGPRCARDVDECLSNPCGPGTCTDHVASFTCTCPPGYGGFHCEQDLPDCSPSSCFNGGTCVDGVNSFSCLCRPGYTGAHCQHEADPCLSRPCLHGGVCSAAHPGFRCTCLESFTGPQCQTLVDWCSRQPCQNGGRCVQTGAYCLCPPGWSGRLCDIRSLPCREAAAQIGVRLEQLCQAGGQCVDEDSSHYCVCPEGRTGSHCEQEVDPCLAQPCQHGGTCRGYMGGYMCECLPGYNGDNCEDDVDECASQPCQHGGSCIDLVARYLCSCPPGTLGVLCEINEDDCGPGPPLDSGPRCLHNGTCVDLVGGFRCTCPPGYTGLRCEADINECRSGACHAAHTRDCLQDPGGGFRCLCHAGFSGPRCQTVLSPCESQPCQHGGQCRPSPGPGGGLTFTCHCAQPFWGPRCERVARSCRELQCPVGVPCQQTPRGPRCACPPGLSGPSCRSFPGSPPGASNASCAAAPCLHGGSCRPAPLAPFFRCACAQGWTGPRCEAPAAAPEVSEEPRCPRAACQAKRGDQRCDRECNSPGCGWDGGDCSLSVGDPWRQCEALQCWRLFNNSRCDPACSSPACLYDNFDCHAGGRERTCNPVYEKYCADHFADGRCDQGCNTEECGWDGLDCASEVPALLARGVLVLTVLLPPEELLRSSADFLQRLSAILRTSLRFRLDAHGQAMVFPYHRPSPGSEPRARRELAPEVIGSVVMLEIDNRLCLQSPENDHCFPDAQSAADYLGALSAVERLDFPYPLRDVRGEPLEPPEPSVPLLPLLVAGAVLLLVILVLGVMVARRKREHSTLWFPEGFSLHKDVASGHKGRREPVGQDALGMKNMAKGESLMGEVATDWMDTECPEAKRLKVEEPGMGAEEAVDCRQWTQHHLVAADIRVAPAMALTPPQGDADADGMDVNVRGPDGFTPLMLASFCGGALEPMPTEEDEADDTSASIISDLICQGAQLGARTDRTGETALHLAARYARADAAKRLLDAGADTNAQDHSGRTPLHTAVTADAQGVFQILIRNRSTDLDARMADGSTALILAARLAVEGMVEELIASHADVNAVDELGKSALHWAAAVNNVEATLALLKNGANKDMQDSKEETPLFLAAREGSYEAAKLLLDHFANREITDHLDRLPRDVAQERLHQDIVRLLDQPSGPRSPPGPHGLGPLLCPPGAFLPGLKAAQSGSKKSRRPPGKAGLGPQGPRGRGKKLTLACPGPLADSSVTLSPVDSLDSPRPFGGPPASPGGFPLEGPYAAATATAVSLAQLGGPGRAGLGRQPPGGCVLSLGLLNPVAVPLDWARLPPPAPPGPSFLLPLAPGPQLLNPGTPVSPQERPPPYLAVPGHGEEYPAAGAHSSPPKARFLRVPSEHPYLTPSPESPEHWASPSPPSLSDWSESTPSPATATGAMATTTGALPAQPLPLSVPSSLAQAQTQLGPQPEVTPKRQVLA
Chain of Neurogenic locus notch homolog protein 2 (Homo sapiens) (Q04721 whole entry, looked up, canonical isoform): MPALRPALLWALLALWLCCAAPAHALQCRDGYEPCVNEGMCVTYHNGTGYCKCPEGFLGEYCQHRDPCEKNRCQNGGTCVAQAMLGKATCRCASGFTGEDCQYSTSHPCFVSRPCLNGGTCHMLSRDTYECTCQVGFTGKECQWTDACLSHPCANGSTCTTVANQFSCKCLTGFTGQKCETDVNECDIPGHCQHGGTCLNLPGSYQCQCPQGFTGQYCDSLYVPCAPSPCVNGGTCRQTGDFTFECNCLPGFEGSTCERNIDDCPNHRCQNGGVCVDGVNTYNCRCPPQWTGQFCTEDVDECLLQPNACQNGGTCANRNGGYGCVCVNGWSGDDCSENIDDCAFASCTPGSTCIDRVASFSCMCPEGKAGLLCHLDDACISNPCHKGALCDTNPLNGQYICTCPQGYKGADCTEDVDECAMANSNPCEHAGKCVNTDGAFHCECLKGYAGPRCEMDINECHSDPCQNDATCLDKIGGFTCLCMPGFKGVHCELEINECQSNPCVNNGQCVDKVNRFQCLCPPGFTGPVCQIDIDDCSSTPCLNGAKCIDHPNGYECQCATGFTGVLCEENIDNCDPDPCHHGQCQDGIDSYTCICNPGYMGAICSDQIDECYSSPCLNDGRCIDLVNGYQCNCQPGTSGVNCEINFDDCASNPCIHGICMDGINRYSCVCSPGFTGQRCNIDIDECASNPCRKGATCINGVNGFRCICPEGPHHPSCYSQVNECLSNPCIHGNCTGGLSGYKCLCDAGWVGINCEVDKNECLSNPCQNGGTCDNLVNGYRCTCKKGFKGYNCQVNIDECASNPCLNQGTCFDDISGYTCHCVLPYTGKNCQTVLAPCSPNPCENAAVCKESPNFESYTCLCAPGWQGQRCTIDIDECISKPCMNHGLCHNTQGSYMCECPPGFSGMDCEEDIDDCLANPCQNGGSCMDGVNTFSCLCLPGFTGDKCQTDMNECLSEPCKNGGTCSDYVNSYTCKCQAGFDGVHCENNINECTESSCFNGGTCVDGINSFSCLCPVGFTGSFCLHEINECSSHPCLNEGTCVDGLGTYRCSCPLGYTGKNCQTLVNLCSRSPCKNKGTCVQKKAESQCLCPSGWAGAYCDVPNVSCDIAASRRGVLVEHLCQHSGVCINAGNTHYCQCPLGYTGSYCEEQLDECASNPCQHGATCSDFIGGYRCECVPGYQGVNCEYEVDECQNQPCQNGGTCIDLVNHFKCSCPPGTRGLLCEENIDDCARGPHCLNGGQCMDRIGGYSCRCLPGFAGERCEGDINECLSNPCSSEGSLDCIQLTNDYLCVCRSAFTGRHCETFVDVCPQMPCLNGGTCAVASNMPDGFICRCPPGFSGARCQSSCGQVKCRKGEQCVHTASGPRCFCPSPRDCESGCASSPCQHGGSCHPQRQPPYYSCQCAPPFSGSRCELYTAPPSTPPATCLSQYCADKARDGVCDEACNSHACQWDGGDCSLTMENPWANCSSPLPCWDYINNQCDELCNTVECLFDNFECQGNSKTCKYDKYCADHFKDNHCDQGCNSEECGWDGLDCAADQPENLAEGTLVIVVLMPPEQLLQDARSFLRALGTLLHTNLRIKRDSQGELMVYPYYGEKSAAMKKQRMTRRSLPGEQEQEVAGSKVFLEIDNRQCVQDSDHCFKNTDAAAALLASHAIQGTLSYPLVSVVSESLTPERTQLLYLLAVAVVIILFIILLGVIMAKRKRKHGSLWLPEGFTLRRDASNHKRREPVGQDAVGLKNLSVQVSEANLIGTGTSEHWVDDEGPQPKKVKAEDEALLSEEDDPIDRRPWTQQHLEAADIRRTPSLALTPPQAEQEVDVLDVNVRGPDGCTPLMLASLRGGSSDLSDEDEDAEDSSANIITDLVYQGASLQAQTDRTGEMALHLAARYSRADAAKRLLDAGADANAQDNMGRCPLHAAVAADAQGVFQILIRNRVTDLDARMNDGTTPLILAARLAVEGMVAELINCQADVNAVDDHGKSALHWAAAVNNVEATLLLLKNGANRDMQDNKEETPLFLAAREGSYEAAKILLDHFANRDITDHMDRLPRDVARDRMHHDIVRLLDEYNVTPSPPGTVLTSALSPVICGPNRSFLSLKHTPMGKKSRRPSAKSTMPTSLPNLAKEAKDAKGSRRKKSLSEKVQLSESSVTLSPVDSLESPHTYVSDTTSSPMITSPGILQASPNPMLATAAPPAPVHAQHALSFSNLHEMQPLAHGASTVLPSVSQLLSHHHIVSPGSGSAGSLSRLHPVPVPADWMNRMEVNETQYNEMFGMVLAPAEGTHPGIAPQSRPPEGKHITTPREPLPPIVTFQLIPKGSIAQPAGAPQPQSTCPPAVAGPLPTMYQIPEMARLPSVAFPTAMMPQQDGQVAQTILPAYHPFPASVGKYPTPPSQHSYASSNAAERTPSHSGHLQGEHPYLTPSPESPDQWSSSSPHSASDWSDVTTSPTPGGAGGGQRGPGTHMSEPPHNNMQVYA

Compound	composite z-score [1]	composite z-score [2]	composite z-score [3]	composite z-score [4]	composite z-score [5]	composite z-score [6]	composite z-score [7]	z-score [8]	composite z-score [9]	composite z-score [10]	composite z-score [11]	z-score [12]	z-score [13]	z-score [14]	composite z-score [15]	z-score [16]	composite z-score [17]	composite z-score [18]	composite z-score [19]	composite z-score [20]
CCOC(=O)c1ccc(NC(=O)O[C@H]2[C@H](OC(=O)Nc3ccc4c(c3)OCO4)[C@H](OC(=O)Nc3ccc4c(c3)OCO4)[C@@H](OC)O[C@@H]2CO)cc1	0.237	0.807	0.129	1.14	1.59	0.898	1.3	1.08 (inactive)	0.792	0.28	1.54	1.21 (inactive)	1.57 (inactive)	6.12 (inactive)	3.1	0.62 (inactive)	0.17	1.34	1.06	0.251
COCC1=C2[C@@H](CCc3ccccc3)OB(O)C[C@@H]2[C@@H]2C(=O)C=CC(=O)[C@@H]2C1	-0.265	0.42	-0.051	0.328	0.386	0.404	0.952	-0.632 (inactive)	0.182	-0.0708	1.57	0.506 (inactive)	-2.86 (inactive)	-0.288 (inactive)	1.32	-0.224 (inactive)	-0.143	0.883	1.12	-0.106
CCCC[C@@H]1C[C@H]1[C@@H](NC(=O)c1cccs1)c1ccc(C(F)(F)F)cc1	0.211	-0.0988	-0.0783	-0.618	-0.845	-0.265	-0.743	-0.878 (inactive)	0.0353	0.948	0.183	1.19 (inactive)	1.01 (inactive)	-0.0454 (inactive)	-0.683	-1.72 (inactive)	-0.0009	-0.345	-0.182	-0.168
O=C1O[C@H](c2ccccc2)[C@H](c2ccccc2)N2[C@H]1[C@@H](C(=O)NC[C@H](O)c1ccccc1)[C@]1(C(=O)Nc3ccc(C#CCCO)cc31)[C@H]2c1ccc(OCCO)cc1	0.141	0.628	0.0521	0.984	0.782	1.23	1.23	1.59 (inactive)	0.131	-0.226	1.55	2.73 (inactive)	1.62 (inactive)	4.7 (inactive)	2.08	0.301 (inactive)	-0.122	0.558	0.818	-0.133
CCCCCCCCCCC(O)C1C=CC2C(=O)N(C)C(=O)C2N1Nc1ccc([N+](=O)[O-])cc1[N+](=O)[O-] (stereo not given)	-0.222	-0.254	0.0772	0.131	1.55	1.12	0.975	0.262 (inactive)	0.839	-0.0994	0.195	0.766 (inactive)	0.637 (inactive)	1.35 (inactive)	3.02	-1.68 (inactive)	0.379	-0.894	1.1	0.153
CCCCCCc1nc(C2CC2)cc2c1[Si](C(C)C)(C(C)C)OC2	0.355	-0.376	-0.14	-0.715	-1.13	-0.526	-1.17	1.19 (inactive)	-0.319	-0.137	-0.439	0.01 (inactive)	-0.183 (inactive)	0.0489 (inactive)	-0.908	-0.772 (inactive)	-0.152	-0.798	-0.861	-0.228
O=C1O[C@H](c2ccccc2)[C@H](c2ccccc2)N2[C@H]1[C@@H](C(=O)Nc1nc3ccccc3s1)[C@]1(C(=O)Nc3ccccc31)[C@H]2c1ccc(OCCO)cc1	-0.401	0.292	-0.0734	0.452	1.31	1.29	1.11	3.35 (inactive)	0.778	0.0854	1.31	1.48 (inactive)	1.95 (inactive)	3.31 (inactive)	1.96	0.0528 (inactive)	-0.0446	1.5	1.05	0.0162
COCCOC(=O)N1C(=O)[C@@]2(c3cc(C#CCNC(N)=O)ccc31)[C@H](C(=O)N1CCc3cc(OC)c(OC)cc3C1)[C@H]1C(=O)O[C@H](c3ccccc3)[C@H](c3ccccc3)N1[C@@H]2c1ccccc1OCCO	-0.178	1.05	-0.0908	0.371	0.749	0.202	0.869	-0.902 (inactive)	0.31	-0.191	1.37	-0.959 (inactive)	0.319 (inactive)	3.2 (inactive)	2.14	1.16 (inactive)	0.0253	1.36	1.11	-0.0734
COCCCNC(=O)[C@]1(CCS(=O)(=O)c2ccccc2)N=C(c2ccc(OCCCO)cc2)O[C@@H]1c1ccccc1CN=[N+]=[N-]	0.688	1.32	0.418	0.948	1.63	1.79	1.14	0.174 (inactive)	1.44	-0.0518	1.55	1.52 (inactive)	0.971 (inactive)	2.59 (inactive)	3.47	0.773 (inactive)	0.417	0.896	1.02	0.455
C=C(/C(=C/C[C@H](OC(C)=O)c1ccccc1OCCO)c1cc(C(=O)OC)ccc1OC)C(C)C	-0.243	-0.415	-0.0222	0.826	-0.0413	0.0648	1.09	-0.976 (inactive)	-0.36	0.126	0.617	0.946 (inactive)	-1.2 (inactive)	-0.376 (inactive)	1.04	1.18 (inactive)	-0.141	0.295	-0.189	0.509
